# Test results published in PubChem BioAssay (EPA / NIEHS).
# “And” between values parts separate entries of the source, which are not always exact repeats. Equal entries are not always repeated. Records with an inconclusive call do not appear. Some compounds were tested as several samples or in several runs, with calls that do not always agree. The source made the active and inactive calls. How the source made its calls, unless noted: active means hit-call score of the fitted dose curve at least 0.9, where 1 is the maximum; inactive means score below 0.9.
# Assays:
# [1] = CCTE_Padilla_ZF_Score.Position: CCTE's 144 Hour Post-fertilization zebrafish Assay Score for Position, Padilla Lab (AID 2284409)
# In short: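 Wild-type zebrafish embryos (with chorions) exposed singly from 6–8 hpf in sealed wells of Hanks' solution at 26C, rinsed at 5 dpf. At 6 dpf, blinded assessors scored abnormal water-column position by brightfield stereomicroscopy, relative to DMSO.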
# [2] = CCTE_Padilla_ZF_Score.Living: CCTE's 144 Hour Post-fertilization zebrafish Assay Score for Viability, Padilla Lab (AID 2284410);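 further: larval death at 6 dpf judged by absent heartbeat or coagulation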
# In short: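 Mortality at 6 dpf, judged as absent heartbeat or coagulation by two blinded observers, after sealed static exposure beginning at 6–8 hpf at 26C. Larvae were rinsed free of chemical at 5 dpf, and activity was fitted relative to DMSO.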
# [3] = CCTE_Padilla_ZF_Score.General: CCTE's 144 Hour Post-fertilization zebrafish Assay Score for General Malformation, Padilla Lab (AID 2284411)
# In short: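 Malformation, death and hatching were scored at 6 dpf by two blinded observers under a stereo microscope. Embryos were dosed singly from 6-8 hpf in sealed plates of 10% Hanks' at 26C and rinsed on 5 dpf; DMSO baseline.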
# [4] = CCTE_Padilla_ZF_Score.Tail: CCTE's 144 Hour Post-fertilization zebrafish Assay Score for Tail Malformation, Padilla Lab (AID 2284414)
# In short: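 Tail malformations were scored at 6 dpf by two blinded assessors under a stereo microscope. Chorionated embryos had been exposed from 6-8 hpf in sealed wells of 10% Hanks' at 26 C, then rinsed free of chemical at 5 dpf.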
# [5] = CCTE_Padilla_ZF_Score.Blood_pooling: CCTE's 144 Hour Post-fertilization zebrafish Assay Score for Blood Pooling, Padilla Lab (AID 2284415)
# In short: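 Blood pooling was scored at 6 dpf under a stereo microscope by two blinded assessors, fitted upward against DMSO. Single embryos were dosed at 6–8 hpf in 10% Hanks', kept sealed at 26C (14:10 h cycle) and rinsed at 5 dpf.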
# [6] = CCTE_Padilla_ZF_Score.Any: CCTE's 144 Hour Post-fertilization zebrafish Assay Score for Any Mortality or Malformation, Padilla Lab (AID 2284416)
# In short: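 Wild-type zebrafish embryos with chorions, one per well in 10% Hanks' from 6–8 hpf, dosed in sealed plates at 26 C, 14:10 h light:dark; rinsed at 5 dpf; blinded scoring at 6 dpf for death or malformation, versus DMSO.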
# TTR (gene 7276) = experiment: CCTE_GLTED_hTTR_0.125uM: CCTE's human Transthyretin (hTTR) Inhibition Assay, with 0.125uM TTR, Great Lakes Toxicology and Ecology Division (GLTED) Lab (AID 2284431);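 further: hits lower the fluorescence signal relative to DMSO baseline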
# In short: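 TTR 0.125uM + test chemical, 2 h; ANSA probe displacement; ex 380/em 475 fluorescence; signal loss vs DMSO control.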
# [7] = test system: SRY-box transcription factor 2 (SOX2) Protein Expression, Deisenroth Lab, SOX2 (gene 6657); experiment: CCTE_Deisenroth_DEVTOX-GLR_Endo_SOX2: CCTE's DevTox GLR-Endo Assay Evaluation of SRY-box transcription factor 2 (SOX2) Protein Expression, Deisenroth Lab (AID 2284412; active means hit-call score of the fitted dose curve at least 0.9, where 1 is the maximum)
# In short: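 Endpoint is percent SOX2-positive cells (SOX2+ count/total cells) minus 0.2% DMSO control, from high-content imaging of fixed, nuclear-stained RUES2-GLR cells. Dosing twice at 24 h intervals over 48 h differentiation, 1 nM–200 uM in 10 points.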
# [8] = test system: SRY-box transcription factor 17 (SOX17) Protein Expression, Deisenroth Lab, SOX17 (gene 64321); experiment: CCTE_Deisenroth_DEVTOX-GLR_Endo_SOX17: CCTE's DevTox GLR-Endo Assay Evaluation of SRY-box transcription factor 17 (SOX17) Protein Expression, Deisenroth Lab (AID 2284413)
# In short: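 Human RUES2-GLR cells carrying an inducible fluorescent reporter are differentiated in defined media for 48 h and dosed twice, 24 h apart. After fixation and nuclear staining, imaging yields SOX17+ cell percentage relative to 0.2% DMSO-treated differentiated cells.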
# [9] = test system: Brachyury (BRA) Protein Expression, TBXT (gene 6862); experiment: CCTE_Deisenroth_DEVTOX-GLR_Endo_BRA: CCTE's DevTox GLR-Endo Assay Evaluation of Brachyury (BRA) Protein Expression, Deisenroth Lab (AID 2284417)
# In short: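 RUES2-GLR pluripotent cells differentiated 48 h with two chemical exposures 24 h apart, 10-point range 1 nM - 200 uM. Percentage of BRA+ cells per total count by high-content imaging, minus 0.2% DMSO control.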
# [10] = CCTE_Deisenroth_DEVTOX-GLR_Endo_CellCount: Viability Assessment in CCTE's DevTox GLR-Endo Assay, Deisenroth Lab (AID 2284420)
# In short: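 Nuclei counted by fluorescence microscopy as a surrogate for cell number, expressed as percent change relative to 0.2% DMSO control. Human RUES2-GLR cells, 48 h differentiation, dosed twice; 1 nM - 200 uM series.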
# [11] = test system: SRY-box transcription factor 17 (SOX17) Protein Expression, Deisenroth Lab, SOX17 (gene 64321); experiment: CCTE_Deisenroth_DEVTOX-GLR_Pluri_SOX17: CCTE's DevTox GLR-Pluri Assay Evaluation of SRY-box transcription factor 17 (SOX17) Protein Expression, Deisenroth Lab (AID 2284427; active means hit-call score of the fitted dose curve at least 0.9, where 1 is the maximum)
# In short: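 Readout: percent SOX17+ cells (SOX17+ count/cell count) by high-content imaging of an inducible fluorescent reporter, corrected for 0.2% DMSO solvent control. RUES2-GLR cells, 48 h differentiation, dosed twice at 24 h intervals, 1 nM - 200 uM.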
# [12] = test system: SRY-box transcription factor 2 (SOX2) Protein Expression, Deisenroth Lab, SOX2 (gene 6657); experiment: CCTE_Deisenroth_DEVTOX-GLR_Pluri_SOX2: CCTE's DevTox GLR-Pluri Assay Evaluation of SRY-box transcription factor 2 (SOX2) Protein Expression, Deisenroth Lab (AID 2284428)
# In short: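 RUES2-GLR (human pluripotent), 48 h post-dosing, 2 exposures q24h, 1 nM–200 uM 10-pt. Fixed, nuclear dye, high-content imaging 5 fields/well. Endpoint: % SOX2+ cells (SOX2+/total count) vs 0.2% DMSO; n≥4.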
# [13] = test system: Brachyury (BRA) Protein Expression, Deisenroth Lab, TBXT (gene 6862); experiment: CCTE_Deisenroth_DEVTOX-GLR_Pluri_BRA: CCTE's DevTox GLR-Pluri Assay Evaluation of Brachyury (BRA) Protein Expression, Deisenroth Lab (AID 2284429; active means hit-call score of the fitted dose curve at least 0.9, where 1 is the maximum)
# In short: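 RUES2-GLR reporter line; 48 h mesoderm differentiation; two exposures, 24 h apart; 1 nM - 200 uM, 10 points; nuclear stain, high-content imaging, 5 fields/well; endpoint = %BRA+ cells of total count minus 0.2% DMSO; n=4.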
# [14] = CCTE_Deisenroth_DEVTOX-GLR_Pluri_CellCount: Viability Assessment in CCTE's DevTox GLR-Pluri Assay Evaluation of Total Cell Counts, Deisenroth Lab (AID 2284430)
# In short: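 Cytotoxicity readout: fluorescent nuclei counts by high-content imaging, expressed as percent change relative to 0.2% DMSO. Human RUES2-GLR pluripotent line differentiated 48 h, dosed twice at 24-h intervals across 1 nM - 200 uM (10 points).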
smiles,measurement,setting,value
C=C(C)C(=O)OCCC(F)(F)C(F)(F)C(F)(F)C(F)(F)C(F)(F)C(F)(F)F,outcome,[1],inactive
same,outcome,[2],inactive
same,outcome,[3],inactive
same,outcome,[4],inactive
same,outcome,[5],inactive
same,outcome,[6],inactive
OCCC(F)(F)C(F)(F)C(F)(F)C(F)(F)C(F)(F)C(F)(F)C(F)(F)C(F)(F)F,outcome,[1],inactive
same,AC50,[2],78.3 µM (active)
same,AC50,[3],88.8 µM (active)
same,outcome,[4],inactive
same,outcome,[5],inactive
same,outcome,[6],inactive
CC(C)(C)c1ccc(O)c(C(C)(C)C)c1,AC50,TTR (gene 7276),9.98 µM (active)
CCCCCCCCC(=O)O,AC50,TTR (gene 7276),12.4 µM (active)
CC1=C(/C=C/C(C)=C/C=C/C(C)=C/C(=O)O)C(C)(C)CCC1,AC50,[7],16 µM (active)
same,AC50,[8],0.102 µM (active)
same,AC50,[9],8.08 µM (active)
same,AC50,[10],4.43 µM (active)
same,AC50,[11],14.1 µM (active)
same,AC50,[12],0.576 µM (active)
same,AC50,[13],12 µM (active)
FC(F)(I)C(F)(F)C(F)(F)C(F)(F)C(F)(F)C(F)(F)I,AC50,[1],28 µM (active) and 4 µM (active)
same,AC50,[2],88.8 µM (active)
same,outcome,[2],inactive
same,AC50,[3],15.6 µM (active) and 5.69 µM (active)
same,outcome,[4],inactive
same,AC50,[5],28.6 µM (active) and 3 µM (active)
same,AC50,[6],10 µM (active) and 3.34 µM (active)
CCCCCCCCCCCCc1ccccc1S(=O)(=O)O,AC50,TTR (gene 7276),0.89 µM (active)
NC(=O)N1C(=O)C(C(=O)c2cc(Cl)cs2)c2cc(F)c(Cl)cc21 (stereo not drawn),AC50,TTR (gene 7276),0.0481 µM (active)
CC(O)CO (stereo not drawn),outcome,[8],inactive
same,outcome,[9],inactive
same,outcome,[10],inactive
same,outcome,[11],inactive
same,outcome,[12],inactive
same,outcome,[13],inactive
same,outcome,[14],inactive
NCC(F)(F)C(F)(F)C(F)(F)C(F)(F)C(F)(F)C(F)(F)C(F)(F)F,outcome,[1],inactive
same,outcome,[2],inactive
same,outcome,[3],inactive
same,outcome,[4],inactive
same,outcome,[5],inactive
same,outcome,[6],inactive
